# uPA generation: qHTS for Inhibitors of Cell Surface uPA Generation; Potency, µM (series often up to 38.3 µM), inactives show at the top dose activity change, negative = inhibition, actives largely listed as inhibitors; AID 540303, 2011; cell surface uPA generation assay, qHTS; hit rate 0.31% among 330,000; active = well fitted inhibition curve with a large enough effect; inconclusive = small, poorly fitted or top-dose-only effect; inactive = no such curve, though single readings can be large or run the other way; tested in mouse RAW 264.7 cells; note: potency is the fitted concentration of half-maximal effect; % is set by controls: 0 for no effect and ±100 for the full control effect; nearly all actives have a fitted effect of over 55% in size
# DRD3 antagonist: qHTS of D3 Dopamine Receptor Antagonist: qHTS; D(3) dopamine receptor (Homo sapiens), P35462; D3R cells, DiscoveRx beta-arrestin luminescence, antagonist mode; hits give low values; AID 652054, 2013; max response, negative = inhibition, %; hit rate 2.5% among 360,000; in the data active = max response below about -50%; inconclusive = no clear call, values can overlap the other calls; note: % is set by controls: 0 for no effect and ±100 for the full control effect
# Target sequence (P35462 whole entry, looked up): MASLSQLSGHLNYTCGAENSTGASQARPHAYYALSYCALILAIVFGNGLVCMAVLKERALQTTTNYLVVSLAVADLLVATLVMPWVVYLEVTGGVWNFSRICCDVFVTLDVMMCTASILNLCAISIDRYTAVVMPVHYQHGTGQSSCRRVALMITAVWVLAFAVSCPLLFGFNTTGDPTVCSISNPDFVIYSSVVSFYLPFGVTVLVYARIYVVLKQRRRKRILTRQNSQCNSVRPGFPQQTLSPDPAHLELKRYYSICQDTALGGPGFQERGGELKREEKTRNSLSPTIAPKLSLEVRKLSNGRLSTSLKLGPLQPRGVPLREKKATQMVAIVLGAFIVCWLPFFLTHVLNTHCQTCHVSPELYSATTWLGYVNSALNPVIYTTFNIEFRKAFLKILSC
#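 Cells plated overnight at 1500 cells/well, then exposed to library compounds with dopamine controls for 90 minutes at 37 degrees C. DiscoveRx reagent added for 30–60 minutes at room temperature; luminescence read, quantitative HTS format.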
# D3 ag: qHTS of D3 Dopamine Receptor Agonist: qHTS; D(3) dopamine receptor (Homo sapiens), P35462; D3R DiscoveRx beta-arrestin cells, luminescence, 90 min; max activation, %; hit rate 0.58% among 410,000; AID 652048, 2013; in the data active = max activation above about 30%; note: 0% is about no effect
#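 Cells at 1500/well, incubated overnight, then treated with pinned compounds (dopamine as control) for 90 min at 37 degrees C. DiscoveRx reagent added for 30 - 60 minutes at room temperature; luminescence read.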
# RGS4 inhibitor: Inhibitors of Regulator of G Protein Signaling (RGS) 4: qHTS; AID 504845, 2011; Transcreener GDP fluorescence polarization, RGS4-accelerated GTP hydrolysis; hit rate 0.039% among 390,000; Potency, µM (doses to about 114 µM), without a hit: top-dose activity change, negative = inhibition, most hits filed as inhibitors; active = well fitted inhibition curve with a large enough effect; inconclusive = small, poorly fitted or top-dose-only effect; inactive = no such curve, though single readings can be large or run the other way; note: potency is the fitted concentration of half-maximal effect; % is set by controls: 0 for no effect and ±100 for the full control effect; nearly all actives have a fitted effect of over 75% in size
# Target sequence (P49798 whole entry, looked up): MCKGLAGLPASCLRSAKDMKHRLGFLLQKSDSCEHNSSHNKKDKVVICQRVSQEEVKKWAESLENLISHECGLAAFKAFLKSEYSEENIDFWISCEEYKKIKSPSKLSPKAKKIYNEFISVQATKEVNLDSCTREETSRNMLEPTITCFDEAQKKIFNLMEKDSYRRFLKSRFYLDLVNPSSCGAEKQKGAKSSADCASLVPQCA
#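 MLSMR compounds (23 nl, pin-transferred) preincubated 10 min at room temperature with a 500nM (2x) first reagent, then RGS4 at 900nM (2x) plus Transcreener GDP mix added; fluorescence polarization (620/688 nm) read before and after 90 min at 30 °C.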
# Starred values were filed as active, the others as inactive; ? = inconclusive; . = no result shown. An excerpt weighted towards active compounds, which were near 3.1% of everything screened.
SMILES,uPA generation,DRD3 antagonist,D3 ag,RGS4 inhibitor
Cc1ccccc1-n1c(SCC(=O)NCC2CCCO2)nc2c([nH]c3ccccc32)c1=O (configuration not stated),18%,-82*,-23,-5%
CSC1=NS(=O)(=O)c2c(C)nn(C)c2S1,2%,-69*,-8,?
Cc1ccc(NC(=O)C2CCC(CNS(=O)(=O)c3csc(C(N)=O)c3)CC2)cc1Cl (configuration not stated),.,.,5,-23%
Cc1cccc(C)c1NC(=O)CSc1nnnn1-c1ccc(C(=O)O)cc1,-1%,-79*,2,-27%
O=C1C(Cl)=C(NCCc2ccccc2)C(=O)N1CCc1ccccc1,-2%,-8,0,8%
Cc1ccc(OCCNc2ccc(C(F)(F)F)cc2[N+](=O)[O-])cc1,0%,2,5,-16%
CCN1CCN(CC2CC3C=CC2C3)CC1 (configuration not stated),0%,-11,-9,-13%
O=C(NC(NC(=S)Nc1c(Cl)cccc1Cl)C(Cl)(Cl)Cl)OCc1ccccc1 (configuration not stated),-2%,-69*,-17,-6%
Cc1sc2ncnc(N3CCC(C(=O)NNC(=O)COc4ccc(Cl)cc4)CC3)c2c1C,-6%,49,6,4%
Cc1ccc(C(=O)c2cc(O)c(O)c([N+](=O)[O-])c2)cc1,.,.,1,.
Clc1ccc2c(c1)C(N1CCNCC1)Cc1ccccc1S2 (configuration not stated),-7%,-56*,-26,8%
O=C(NC1CCCCC1)C(CCc1ccccc1)N1CCOCC1 (configuration not stated),.,1,1,.
Cc1ccc(NC(=O)CCSc2nc(-c3ccc4c(c3)OCO4)cc(C(F)(F)F)n2)cc1,.,.,-11,-2%
O=C(Nc1ccccc1)NC1CCN(Cc2nnnn2C2CCCCC2)CC1,5%,-70*,-3,25%
NS(=O)(=O)c1ccc(N/N=C/c2ccc(C(=O)O)cc2)c([N+](=O)[O-])c1,1%,-51*,0,20%
O=C(NCCc1ccccc1Cl)c1ccc(Cn2c(=O)c3cccn3c3cccnc32)cc1,.,.,13,?
Cc1cnc(CN(C)C(=O)c2ccc3oc(Cc4ccc(Cl)cc4)nc3c2)[nH]1,4%,-57*,-5,-13%
CC1CCC(C(C)C)C(OC(=O)Cn2c(-c3ccc(F)cc3)[n+](C)c3ccccc32)C1 (configuration not stated),-7%,-72*,-14,1%
Cc1ccc(C2(c3ccc(C)cc3)CC2C(=O)Nc2ccc([N+](=O)[O-])cc2O)cc1 (configuration not stated),-9%,-66*,-5,?
CCCN1C(=O)C(=O)c2cc(C)ccc21,3.2µM*,-11,-31,-13%
CN1CCC(C2(O)c3ccccc3CSc3sccc32)CC1 (configuration not stated),5%,-67*,0,15%
Cc1ccsc1/C=N/n1c(-c2ccccc2)n[nH]c1=S,2%,-1,-1,?
Cn1c(Cn2c(=O)sc3ccccc32)nnc1SCC(=O)NCc1ccc(F)cc1,3%,-16,-1,-8%
O=C(NCCO)c1ccc(Oc2ccc(C(F)(F)F)cc2[N+](=O)[O-])cc1,0%,4,24,-22%
O=C(Nc1nccs1)[C@@H]1CCCN1C(=O)c1cccs1,0%,-2,0,-8%
SMILES,uPA generation,DRD3 antagonist,D3 ag,RGS4 inhibitor
Cc1ccc(C)c(Cc2c(C)nc3c(C(=O)N4CCOCC4)cnn3c2C)c1,.,-9,31*,-12%
CCOC(=O)c1c(NC(=O)CSc2nnc(N)s2)sc(C)c1-c1ccc(C)cc1,3%,68,43*,-42%
CC(C)(C)OC(=O)N1CCC(NC(=O)c2[nH]cnc2C(=O)Nc2cccc(Cl)c2)CC1,3%,0,66*,6%
Cc1cccc(-c2ccc3[nH]c4c(c3c2)CCN2C[C@@H]([C@H](C)O)[C@@H](N(C)C(=O)NC3CCCCC3)C[C@@H]42)c1,.,-19,-8,.
Cc1ccc(Cl)cc1N1CCN(c2nc3ccccc3c3nc(-c4cccnc4)nn23)CC1,.,.,-10,26%
O=C(/C=C/c1ccccc1)OCc1ccccc1,.,.,4,.
Clc1ccc(-c2cn3cc(Br)ccc3n2)cc1Cl,-6%,10,-3,-39%
Cc1ccc2nc(NC(=O)c3ccc(OCC4CCCO4)cc3)sc2c1 (configuration not stated),2%,65,49*,-1%
COc1ccc(-c2c(C)sc(NC(=O)c3ccnn3C)c2C#N)cc1,-3%,98,55*,-29%
Cc1ccc(CN2CCN(C3CCN(C(=O)OC(C)(C)C)CC3)C(=O)C2=O)cc1,.,.,-5,12%
O=S(=O)(c1ccc(Cl)cc1)N1CCC(N2CCCCCC2)CC1,-2%,-67*,0,12%
Cc1cc(C)cc(NC(=O)N2CCC(N3CCCCC3)CC2)c1,.,.,-5,7%
Cc1cccc(Nc2nn3c(=O)c4ccccc4nc3s2)c1,-5%,14,-1,-16%
COc1ccc2c(c1)CC(C(=O)Nc1cc(Cl)ccc1C)CO2 (configuration not stated),.,.,68*,-30%
O=c1c(S(=O)(=O)c2ccccc2)cn(Cc2cccc(F)c2)c2cc(N3CCOCC3)c(F)cc12,.,.,6,0%
COc1cccc(C(c2nnnn2C2CCCC2)N2CCN(C/C=C/c3ccccc3)CC2)c1OC (configuration not stated),.,-96*,-22,.
CC(Oc1ccc(Cl)cc1Cl)C(=O)NC1CCSC1=O (configuration not stated),-2%,-75*,-6,17%
O=C(CCN1CCN(Cc2ccccc2)CC1)Nc1ccccc1Cl,0%,-21,-10,18%
Cc1ccc2nc(SCC(=O)OCc3ccccc3)nc(=O)n2c1,-4%,-55*,-1,32%
CC(C)(C)OC(=O)N1CCC(NC(=O)c2nc[nH]c2C(=O)NCC(=O)OCc2ccccc2)CC1,22%,95,69*,-41%
OC(CSc1ccccc1Cl)CN1CCN(c2ccccc2F)CC1 (configuration not stated),.,-67*,1,7%
CCCCN(C)C(=O)CSc1nc2ccccc2nc1Cc1ccc(C)cc1,.,.,-21,-5%
Cc1ccc(C2=Nc3ccccc3N=C(c3ccc(F)cc3)C2)c(O)c1,.,.,-12,-10%
O=C(NCc1ccco1)c1ccc2c(c1)N(Cc1ccccc1F)C(=O)c1ccccc1S2(=O)=O,.,.,9,7%
COc1ccc(CNC(=O)c2ccc(-n3ccnc3)c3ccoc23)cc1OC,.,-76*,-6,.
COc1ccc(-c2[nH]ncc2/C=N/NC(=O)c2ccc(Br)cc2)c(OC)c1,-8%,-66*,-38,-25%
COC(=O)c1cccc(C(=O)N2CCC(CO)(Cc3ccccc3Cl)CC2)c1,-1%,9,5,10%

# Bioassay records: PubChem, National Center for Advancing Translational Sciences (NCATS)
